Measured values as given in PubChem BioAssay (EPA / NIEHS).
A structure can be active in one record and inactive in another. The source made the active and inactive calls. The calls were made as follows: active = hit-call score of the fitted dose curve at least 0.9, where 1 is the maximum; inactive = score below 0.9.

Each molecule was assayed against Transcription factor E2F1 (Homo sapiens) (UniProt Q01094) (assay: ATG_E2F_CIS: Attagene CIS-FACTORIAL HepG2 Assay for human E2F Transcription Factor 1 (AID 2282935)). Conditions: HepG2 Attagene cis-reporter, E2F reporter RNA transcripts; actives raise or lower the signal.
Chain of Transcription factor E2F1 (Homo sapiens) (Q01094 whole entry, looked up): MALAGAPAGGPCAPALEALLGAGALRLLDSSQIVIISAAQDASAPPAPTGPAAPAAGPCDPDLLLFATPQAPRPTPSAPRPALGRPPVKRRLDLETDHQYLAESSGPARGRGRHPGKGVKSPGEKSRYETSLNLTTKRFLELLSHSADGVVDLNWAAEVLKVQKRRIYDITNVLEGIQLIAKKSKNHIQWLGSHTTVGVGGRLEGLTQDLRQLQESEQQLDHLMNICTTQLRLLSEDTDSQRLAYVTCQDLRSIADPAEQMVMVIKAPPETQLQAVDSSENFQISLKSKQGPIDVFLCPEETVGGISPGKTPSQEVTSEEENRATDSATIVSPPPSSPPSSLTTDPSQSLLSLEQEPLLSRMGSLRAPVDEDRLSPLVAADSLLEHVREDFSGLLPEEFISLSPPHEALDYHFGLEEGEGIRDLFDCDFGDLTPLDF
Procedure: ATG_CIS is a cell-based, multiplexed-readout assay that uses HepG2, a human liver cell line, with measurements taken at 24 hours after chemical dosing in a 24-well plate.ATG_E2F_CIS is one of 52 assay component(s) measured or calculated from the ATG_CIS assay. It is designed to make measurements of mRNA induction, a form of inducible reporter, as detected with fluorescence intensity signals by Reverse transcription polymerase chain reaction (RT-PCR) and Capillary electrophoresis technology.Data from the assay component ATG_E2F_CIS was analyzed into 1 assay endpoint. This assay endpoint, ATG_E2F_CIS, was analyzed with bidirectional fitting relative to DMSO as the negative control and baseline of activity. Using a type of inducible reporter, measures of mRNA for gain or loss-of-signal activity can be used to understand the reporter gene at the transcription factor-level as they relate to the gene E2F1. Furthermore, this assay endpoint can be referred to as a primary readout, because this assay has produced multiple assay endpoints where this one serves a reporter gene function. To generalize the intended target to other relatable targets, this assay endpoint is annotated to the dna binding intended target family, where the subfamily is E2F transcription factor.
Human liver HepG2 cells are transiently transfected with multiple reporter transcription units (MRTUs) in 6-well plates using FuGene 6 reagent (Roche; 3 ml FuGene/1 mg DNA). The MRTU constructs are regulated by a cis-regulating element (promoter). […] A major difference between the CIS and TRANS system is that in CIS activities of endogenous TFs are measured, whereas the TRANS assay evaluates changes in activities of exogenous, chimeric NR-Gal4 proteins. […] At the end of 24 hour incubation, total RNA was isolated using TriZol reagent (Invitrogen). The isolated RNA is then reverse-transcribed using oligo(dT) primer and Mo-MLV reverse transcriptase (Invitrogen) with DNAse I (Ambion) treatment for 30 min. The one-tenth of the produced cDNA was amplified by PCR using Taq DNA polymerase (Invitrogen) and two reporter sequence-specific primers. The PCR products were fluorescently labeled by primer extension with 6-arboxyfluorescein (6-FAM) 5'-labeled reporter sequence-specific primer (2 min at 95 C, 20 s at 68 C and 10 min at 72 C) and these products were digested with 5U of HpaI (New England Biolabs) for 2h at 37 C. The fragments were purified using Qiaquick PCR columns (Qiagen), analyzed on an ABI 3130xL genetic analyzer (Applied Biosystems) with peak positions identified by using a set of X-rhodamine (ROX)-labeled MapMarker1000 molecular weight standards (BioVentures). The raw capillary electrophoresis data was processed using Attagraph software (Attagene).
For Nc1nc(N)nc(NC2CC2)n1, the outcome was “inactive”. For Cc1ccn2nc(S(=O)(=O)Nc3c(F)cccc3F)nc2n1, the outcome was “inactive”. CCCCOC(=O)[C@@H](C)Oc1ccc(Oc2ccc(C#N)cc2F)cc1 was tested, and the outcome was “inactive”. For CCNc1nc(Cl)nc(NC(C)(C)C#N)n1, the outcome was “inactive”. For CCC(CC)Nc1c([N+](=O)[O-])cc(C)c(C)c1[N+](=O)[O-], the outcome was “inactive”. In the case of CC(C)N(C(=O)SCC(Cl)=C(Cl)Cl)C(C)C, the outcome is reported as “inactive”. With C#CC(C)(C)NC(=O)c1cc(Cl)cc(Cl)c1 the outcome was “inactive”. For CC(C)[C@H](C(=O)O[C@H](C#N)c1cccc(Oc2ccccc2)c1)c1ccc(Cl)cc1, the outcome was “inactive”. In the case of CNC(=O)ON=C(SC)C(=O)N(C)C, the outcome is reported as “inactive”. In the case of COP(=O)(OC)OC(Br)C(Cl)(Cl)Br (stereo not given), the outcome is reported as “inactive”. In the case of N#CSCSC#N, the outcome is reported as “inactive”. For Cc1nn(-c2cc(NS(C)(=O)=O)c(Cl)cc2Cl)c(=O)n1C(F)F, the outcome was “inactive”. For CCOP(=S)(OCC)OC(Cl)C(Cl)(Cl)Cl (stereo not given), the outcome was “inactive”. In the case of FC(F)C(F)(F)OCC(Cn1cncn1)c1ccc(Cl)cc1Cl (stereo not given), the outcome is reported as “inactive”. CCc1cccc(CC)c1N(COC)C(=O)CCl was tested, and the outcome was “inactive”. For C[N+]1(C)CCCCC1, the outcome was “inactive”. CC(=NC#N)N(C)Cc1ccc(Cl)nc1 was tested, and the outcome was “inactive”. CCCSP(=O)(OCC)Oc1ccc(Br)cc1Cl (stereo not given) was tested, and the outcome was “inactive”. O=C(O)c1cc(Oc2ccc(C(F)(F)F)cc2Cl)ccc1[N+](=O)[O-] was tested, and the outcome was “inactive”. CCc1cccc(C)c1N(C(=O)CCl)C(C)COC (stereo not given) was tested, and the outcome was “inactive”. In the case of O=c1ccc(=O)[nH][nH]1, the outcome is reported as “inactive”. In the case of CCCSP(=O)(OCC)SCCC, the outcome is reported as “inactive”. S=C1NCCN1 was tested, and the outcome was “inactive”. In the case of COP(=O)(OC)SCn1c(=O)oc2cc(Cl)cnc21, the outcome is reported as “inactive”. COc1ccc(C(=CC(=O)N2CCOCC2)c2ccc(Cl)cc2)cc1OC was tested, and the outcome was “inactive”. For C[Si](Cn1cncn1)(c1ccc(F)cc1)c1ccc(F)cc1, the outcome was “inactive”. For CC1=NNC(=O)N(/N=C/c2cccnc2)C1, the outcome was “inactive”. For CCOP(=S)(OCC)SCCSCC, the outcome was “inactive”. With O=[N+]([O-])c1cc(C(F)(F)F)c(Cl)c([N+](=O)[O-])c1Nc1ncc(C(F)(F)F)cc1Cl the AC50 was 9.39 µM (active) and the outcome was “inactive”. CN1COCN(Cc2cnc(Cl)s2)C1=N[N+](=O)[O-] was tested, and the outcome was “inactive”. For CCc1cnc(C2=NC(C)(C(C)C)C(=O)N2)c(C(=O)O)c1 (stereo not given), the outcome was “inactive”. In the case of CSc1nc(NC(C)C)nc(NC(C)C)n1, the outcome is reported as “inactive”. In the case of CSC1=N[C@@](C)(c2ccccc2)C(=O)N1Nc1ccccc1, the outcome is reported as “inactive”. CCCOCC(=Nc1ccc(Cl)cc1C(F)(F)F)n1ccnc1 was tested, and the outcome was “inactive”. With CCCCOC(=O)c1ccccc1C(=O)O the outcome was “inactive”. For CNC(=O)ON=C(C)SC, the outcome was “inactive”. With CC(C1CC1)C(O)(Cn1cncn1)c1ccc(Cl)cc1 (stereo not given) the outcome was “inactive”. For Nc1c(Cl)cc([N+](=O)[O-])cc1Cl, the outcome was “inactive”. For Cc1cc(C2CC2)nc(Nc2ccccc2)n1, the outcome was “inactive”.
